Laboratory results published in PMC5540273 (PLoS ONE, 2017).

test system: AURKB; conditions: concentration: 1 μM, replicates: in singlicate; n = 1
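Further: KINOMEscan kinase panel screen.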

Compound	%Inh [%]
CCC(=O)c1c(-c2ccccc2)c2cc(Cl)ccc2c(=O)n1Cc1cc(S(C)(=O)=O)n(CC(F)F)n1	11
CCC(=O)c1c(-c2ccccc2)c2cc(Cl)ccc2c(=O)n1Cc1cc(S(C)(=O)=O)n(CC(N)=O)n1	0
O=C(Nc1ccc2c(c1)OCO2)NC1CCN(c2ccnc(NCc3ccc(F)cc3)n2)CC1 [GSK1379859]	0
Cn1c(=O)c(F)c(Nc2ccc(I)cc2F)c2c(=O)n(OC[C@H](O)CO)cnc21	9
Nc1nccc2scc(-c3ccc4c(c3)CCN4C(=O)Cc3ccccc3)c12 [GSK2576924]	16
C[C@@H]1CC[C@H](C(=O)NC2CCCCC2)CN1c1cc(-c2ccc3c(N)n[nH]c3c2)nc(N)n1 [GSK2291363]	24
O=C(NCCNc1ccnc(Nc2ccc(F)cc2)n1)Nc1ccc2c(c1)OCO2 [GSK1379882]	0
CCS(=O)c1ccc(-c2coc3ccc(-c4nnc(C)o4)cc23)cc1 (stereo not shown)	1
Cc1cccc(-c2cc(-c3c[nH]nc3-c3ccccn3)ccn2)c1 [GW679395]	15
CN1C(=O)C(Nc2ccccc2)=C(c2ccccc2)C1=O [SB-300079]	21
COc1cccc(-n2cnc3c(N)ncnc32)c1 [SKF-97416]	31
COc1ccc(CNC(=O)NC2CCN(c3ccnc(Nc4ccc(F)cc4)n3)C2)cc1 (stereo not shown) [GSK1379706]	20
Nc1n[nH]c2nnc(-c3ccccc3)c(-c3ccccc3)c12 [GW554060]	35
